The record followed here is PubChem BioAssay (Tox21).

Values joined by “and” are separate entries in the source; they are usually repeats but may differ in a detail not shown here. Equal entries are not always repeated. Results filed as inconclusive are left out. A structure can be active in one record and inactive in another. Active and inactive are the calls of the source. Unless noted, calls come from the whole dose curve; as a rule, active = well fitted curve in the direction sought with a large enough effect in the repeat runs; inconclusive = weak or mixed curves; inactive = no such curve, though single readings can be large; an effect the other way counts as inactive or inconclusive.

A short description of test [1]: qHTS assay to identify small molecule agonists of the vitamin D receptor (VDR) signaling pathway - cell viability counter screen (AID 743224). Note: nearly all actives have a fitted effect of over 50% in size. The procedure, abridged: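 Counter screen for cytotoxicity: VDR-bla cells at 2,000 cells/well, 16 h compound exposure, then CellTiter-Glo luminescence after the beta-lactamase measurement.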
For orientation: qHTS replaces the single test concentration by a dilution series.

Test [2] can be described thus: qHTS assay to identify small molecule antagonists of the vitamin D receptor (VDR) signaling pathway - cell viability counter screen (AID 743225). Note: nearly all actives have a fitted effect of over 50% in size. The procedure, abridged: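 VDR-UAS-bla HEK 293T cells were plated and incubated 4 h at 37C, then dosed with compound plus 3 nM (final) 1-alpha,25-dihydroxyvitamin D3 for 16 h. After the 2 h beta-lactamase read, viability in the same wells was read as CellTiter-Glo luminescence after 30 min at room temperature.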

Test [3] in a line: qHTS assay to identify small molecule agonists of the endoplasmic reticulum stress response signaling pathway (AID 1159516; active = well fitted activation curve with a large enough effect in the signal ratio in the repeat runs, not every such curve was filed as active; the % refers to the signal ratio). Summed up:
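For this screen, HeLa cells stably carrying beta-lactamase under the ER stress response element received test compounds, positive controls or DMSO for 5 hr at 37 C; B/G FRET substrate was then added and dual-wavelength emission recorded.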

The nature of test [4]: qHTS assay to identify small molecule agonists of the endoplasmic reticulum stress response signaling pathway - cell viability counter screen (AID 1159517; calls by dose curve; note: nearly all actives have a fitted effect of over 50% in size). Summed up:
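Cpd-treated ESRE-bla HeLa (5 hr, 37 C) → LiveBLAzer 2 hr RT → CellTiter-Glo 30 min RT → luminescence.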

Test [5] is described as follows: qHTS assay to identify small molecule antagonists of the retinoid-related orphan receptor gamma (ROR-gamma) signaling pathway - cell viability counter screen (AID 1159520). Note: nearly all actives have a fitted effect of over 50% in size. The procedure, abridged:
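Tet-on ROR gamma CHO cells (1,000/well) were plated 4 hr, given compounds in DMSO for 2 hr at 37 C, then induced with 1 uM final doxycycline for 16 hr. Viability was read as ATP by CellTiter-Glo luminescence after 30 min.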

Test [6] is described as follows: qHTS assay to identify small molecule agonists of the AP-1 signaling pathway - cell viability counter screen (AID 1159525; calls by dose curve; note: nearly all actives have a fitted effect of over 55% in size). Summed up:
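Each titration point was normalised to DMSO and tetra n-octyl ammonium bromide controls. The read was Cell Titer Glo luminescence after 30 min at RT, following 5 h compound exposure of ME-180 AP-1-bla cells at 37 °C.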

A short description of test [7]: qHTS assay to identify small molecule agonists of the AP-1 signaling pathway (AID 1159526; calls by dose curve).
The nature of test [8]: qHTS assay to identify small molecule agonists of the RXR signaling pathway - cell viability counter screen (AID 1159529). Note: nearly all actives have a fitted effect of over 50% in size. Note: potency is the fitted concentration of half-maximal effect. Summed up:
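RXR-alpha-UAS-bla HEK 293T cells in medium with 2% charcoal-stripped FBS were pre-incubated 5 hr, then compound-treated 16 hr at 37 C. Viability was read by CellTiter-Glo luminescence in the same wells as the beta-lactamase assay, with tetraoctyl ammonium bromide as positive control.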

A short description of test [9]: qHTS assay to identify small molecule antagonists of the retinoid acid receptor (RAR) signaling pathway - cell viability counter screen (AID 1159551). Note: nearly all actives have a fitted effect of over 35% in size. The procedure, abridged:
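Measured by luminescent ATP detection, viability reflects C3RL4 cells treated 6 h at 37 C with test chemicals in the presence of 1 uM (final) retinol.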

The nature of test [10]: qHTS assay to identify small molecule antagonists of the retinoic acid receptor (RAR) signaling pathway (AID 1159552; note: nearly all actives have a fitted effect of over 50% in size). The procedure, abridged: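 Retinol signaling pathway inhibitors screened in C3RL4 RARE-luciferase reporter cells seeded overnight at 37 C, then compounds added with 1 uM (final) retinol as pathway substrate. After 6 hr at 37 C, luciferase luminescence read after 30 min at room temperature.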

Test [11] is described as follows: qHTS assay to identify small molecule agonists of the retinoic acid receptor (RAR) signaling pathway (AID 1159553). As to conditions: C3RL4 RARE luciferase reporter, agonist, 6 h; activation: at 73.3 µM (top of the series) unless noted. Summed up:
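6 hr compound exposure (DMSO vehicle) of overnight-plated C3RL4 RARE-luc cells at 37 C; luminescence quantified after 30 min RT with luciferase reagent.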

Test [12] in a line: qHTS assay to identify small molecule antagonists of the estrogen related receptor (ERR) signaling pathway from Tox21 library - cell viability counter screen (AID 1224834). Note: nearly all actives have a fitted effect of over 30% in size. The procedure, abridged: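 Seeded ERR cells were rested 6 h at 37 C/5% CO2 before compounds, positive and negative controls or DMSO were added. Incubation continued for 17.5 h, and viability was then quantified by CellTiter-Fluor fluorescence.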

In test [13] the target is Luciferin 4-monooxygenase (Photinus pyralis) (UniProt P08659). Description: qHTS assay to identify small molecule inhibitors of firefly luciferase (AID 1224835). Note: nearly all actives have a fitted effect of over 25% in size. The procedure, abridged:
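Quantitative HTS format; KM concentrations of both substrates. Purified P. pyralis FLuc activity quantified from luminescence images.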

The nature of test [14]: qHTS assay to identify small molecule agonists of the constitutive androstane receptor (CAR) signaling pathway - cell viability counter screen (AID 1224836). Note: nearly all actives have a fitted effect of over 45% in size. Summed up:
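HepG2 cells stably carrying hCAR and a CYP2B6-2.2kb reporter; 15-concentration compounds plus PK11195 (final 0.75 uM), 23 hr at 37 C/5% CO2. Viability read by CellTiter-Fluor fluorescence.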

Test [15] in a line: qHTS assay to identify small molecule agonists of the NFkB signaling pathway - cell viability counter screen (AID 1159515; calls by dose curve; note: nearly all actives have a fitted effect of over 55% in size). The procedure, abridged:
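Counter screen run alongside the NFkB-bla agonist assay: ME-180 reporter cells exposed to compounds for 5 hr, then lysed with CellTiter-Glo in the same wells. Luminescence, read after 30 min, reflects viable cells.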

Test [16] addresses Retinoic acid receptor RXR-alpha (Homo sapiens) (UniProt P19793). The test can be described thus: qHTS assay to identify small molecule agonists of the RXR signaling pathway (AID 1159527; calls by dose curve; note: nearly all actives have a fitted effect of over 35% in size). Summed up: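 GeneBLAzer RXR-alpha-UAS-bla HEK 293T cells in 2% charcoal-stripped FBS medium were exposed to compounds for 16 hr at 37 C in agonist mode. Beta-lactamase reporter read as 460/530 nm FRET ratio after 2 hr substrate loading.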

The target in test [17] is Nuclear receptor ROR-gamma (Homo sapiens) (UniProt P51449). The test can be described thus: qHTS assay to identify small molecule antagonists of the retinoid-related orphan receptor gamma (ROR-gamma) signaling pathway (AID 1159521). Summed up:
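Tet-on ROR-gamma CHO cells with ROR response element-luciferase reporter; compounds added 2 hr before 1 uM doxycycline induction, then 16 hr at 37 C. Antagonism scored as decreased ONE-Glo luminescence.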

Chain of Luciferin 4-monooxygenase (Photinus pyralis) (P08659 whole entry, looked up): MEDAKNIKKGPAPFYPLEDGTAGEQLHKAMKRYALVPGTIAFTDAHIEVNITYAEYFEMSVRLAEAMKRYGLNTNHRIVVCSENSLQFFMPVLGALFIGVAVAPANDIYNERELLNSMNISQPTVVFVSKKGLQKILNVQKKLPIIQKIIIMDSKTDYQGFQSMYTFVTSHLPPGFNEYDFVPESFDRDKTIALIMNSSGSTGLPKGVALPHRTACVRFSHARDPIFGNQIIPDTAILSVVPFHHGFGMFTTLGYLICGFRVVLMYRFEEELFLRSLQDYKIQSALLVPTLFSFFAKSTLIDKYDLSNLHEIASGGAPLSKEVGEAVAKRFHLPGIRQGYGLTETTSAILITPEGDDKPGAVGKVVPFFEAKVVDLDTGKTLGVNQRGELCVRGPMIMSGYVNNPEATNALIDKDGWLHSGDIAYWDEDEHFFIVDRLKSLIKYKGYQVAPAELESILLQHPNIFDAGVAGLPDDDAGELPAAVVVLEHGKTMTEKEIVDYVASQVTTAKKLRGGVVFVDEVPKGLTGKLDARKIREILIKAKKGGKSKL
Chain of Retinoic acid receptor RXR-alpha (Homo sapiens) (P19793 whole entry, looked up): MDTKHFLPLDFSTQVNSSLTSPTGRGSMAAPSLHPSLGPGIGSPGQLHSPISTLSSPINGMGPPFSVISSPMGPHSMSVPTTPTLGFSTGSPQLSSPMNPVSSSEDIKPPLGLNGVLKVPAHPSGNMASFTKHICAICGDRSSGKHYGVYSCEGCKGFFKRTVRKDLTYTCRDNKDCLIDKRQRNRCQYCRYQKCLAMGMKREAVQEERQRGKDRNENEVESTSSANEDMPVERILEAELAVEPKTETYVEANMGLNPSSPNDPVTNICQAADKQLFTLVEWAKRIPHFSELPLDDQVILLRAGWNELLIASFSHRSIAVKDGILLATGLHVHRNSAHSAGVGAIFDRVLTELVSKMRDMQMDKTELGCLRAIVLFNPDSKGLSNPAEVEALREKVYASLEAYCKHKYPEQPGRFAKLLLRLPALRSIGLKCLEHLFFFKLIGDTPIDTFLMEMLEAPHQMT

Regarding `CCCCN(CC)C(=O)SCCC`, the result in [1], in test [2], in test [3], in test [4] and in test [9] was inactive. Moreover, the Potency entry in test [5], in [6], in test [7], in test [8], in test [10] and in test [11] was “inactive” each time. The Potency result in [12], in [13] and in [14] was “inactive” each time.

Regarding `O=C(O)c1ccccn1`, the compound was called inactive in [1], in test [2], in [15], in test [3], in [4] and in test [9]. Also, the Potency entry in test [5], in [6], in test [7], in test [16], in test [8] and in test [12] was “inactive” each time. Further, the Potency entry in [13] and in [14] was “inactive” each time.

`Cn1cc(-c2ccccc2)c(=O)c(-c2cccc(C(F)(F)F)c2)c1`: the compound was called inactive in [1], in test [2], in test [15], in [3], in test [4] and in [9]. Moreover, the Potency result in test [5], in test [17], in test [7], in [16], in [8] and in [10] was “inactive” each time. The Potency result in test [11] and in test [14] was “inactive” in each case.

With `O=NN1CCCCCCC1`, the result in [1], in test [2], in test [3], in [4] and in test [9] was inactive. For the same compound, the Potency result in [5], in test [6], in [7], in test [16], in test [8] and in test [10] was “inactive” throughout. The Potency entry in test [11], in test [12] and in test [14] was “inactive” each time.

Take `c1ccc(OP(Oc2ccccc2)Oc2ccccc2)cc1`: the outcome in test [1], in test [2], in test [15], in test [3], in test [4] and in test [9] was inactive. Also, the Potency result in test [5], in [17], in test [6], in test [7], in test [16] and in test [8] was “inactive” each time. Further, the Potency entry in test [12], in [13] and in test [14] was “inactive” each time.

With `O=C1CCCN1`, the outcome in [1], in [2], in test [15], in test [3], in test [4] and in test [9] was inactive. For the same compound, the Potency result in test [5], in test [17], in test [7], in test [16], in test [8] and in [12] was “inactive” throughout. Further, the Potency result in test [13] and in test [14] was “inactive” throughout.

Take `CCCCOC(=O)c1ccccc1C(=O)OCCCC`: the compound was called inactive in test [1], in test [2], in test [15], in [3], in [4] and in test [9]. For the same compound, the Potency result in [5], in [6], in test [16], in test [8], in [10] and in [11] was “inactive” throughout. For the same compound, the Potency result in [12] and in test [14] was “inactive” in each case.

For `C1CN2CCN1CC2`, the outcome in [1], in test [2], in test [15], in test [3], in [4] and in test [9] was inactive. Further, the Potency entry in test [5], in test [17], in [6], in [7], in test [8] and in test [10] was “inactive” each time. Moreover, the Potency entry in test [11], in test [12], in test [13] and in test [14] was “inactive” each time.

In the case of `CC(C#N)CCC#N` (stereo unspecified), the compound was classed as inactive in test [1], in test [2], in test [15], in test [3], in [4] and in test [9]. In addition, the Potency result in [5], in [17], in test [7], in test [16], in test [8] and in [10] was “inactive” each time. Besides, the Potency entry in test [11] and in test [12] was “inactive” throughout.

With `CCNc1nc(NC(C)(C)C)nc(SC)n1`, the result in test [1], in [2], in test [15], in test [3], in [4] and in test [9] was inactive. Besides, the Potency entry in test [5], in [7], in [10], in [11] and in [12] was “inactive” throughout. Moreover, in test [8], the Potency entry is “inactive and 49 µM (active)”.
